Assay results published in PubChem BioAssay AID602156 (GNF / Scripps Winzeler lab, 2011).
Out of some 5,700 compounds screened, about 280 (4.9%) were called active. The rule behind the calls is not given here. Only a sample is shown.

Assay: exo-erythrocytic parasite development inhibition – imaging, Malaria Box, P. yoelii, HepG2-A16-CD81EGFP, dose response (AID 602156)
Conditions: P. yoelii liver stage in HepG2-A16-CD81EGFP

outcome, inactive:
CC(C)(C)CC(=O)NCCCCNc1ccnc2cc(Cl)ccc12, O=C(Nc1ccc(-c2nc3ccccc3[nH]2)cc1)c1ccc(-c2cccc([N+](=O)[O-])c2)o1, O=C(Nc1ccc(-c2nc3ccccc3[nH]2)cc1)c1cccc(C(=O)Nc2ccc(-c3nc4ccccc4[nH]3)cc2)n1, CCc1ccccc1N(CC(=O)NC1CCCCC1)C(=O)CCC(=O)Nc1ccccn1, Oc1ccc(-c2ccccc2)cc1CNC1CCCCC1, CCOC(=O)c1c(C)[nH]c(C)c1S(=O)(=O)N1CCCC(C(=O)N2CCN(c3cccc(C)c3C)CC2)C1 (stereo not given), CC1CN(C(=O)C(Cc2c[nH]c3ccccc23)NC(=O)CCl)CCN1C(=O)Nc1ccccc1 (stereo not given), Cc1ccc(C=Cc2ccc3ccccc3[n+]2C)cc1, COc1ccc(-c2c[n+](CC(=O)c3ccccc3)c3n2CCC3)cc1, COc1ccc(OC)c(-c2ccc(O)c(CNCC(C)c3ccccc3)c2)c1 (stereo not given), Fc1cc(F)c(C2SCCN2C(=S)Nc2cccc(C(F)(F)F)c2)c(F)c1 (stereo not given), COc1cccc2cc(C(=O)Nc3cccc(C(F)(F)F)c3)c(=O)oc12, CC(C)(C)CC(C)(C)Nc1c(-c2ccccc2OC(=O)c2cccc(Br)c2)nc2ccccn12, COc1ccccc1C=CC1=NC(=Cc2ccc(SC)cc2)C(=O)O1, O=C(Cn1cc([N+](=O)[O-])nc1[N+](=O)[O-])N1CCN(c2ccc(F)cc2)CC1, CCOc1ccc(C=C2SC(=Nc3ccccc3)NC2=O)cc1OC, CCOC(=O)C1CCN(C(=O)CN2C(=O)c3ccccc3C2c2c[nH]c3ccccc23)CC1 (stereo not given), N#CC(=Cn1cc(Cc2ccc(Cl)cc2Cl)c2ccccc21)c1nn(CCO)c(N)c1C#N, Cc1nnc2sc(SCc3ccc([N+](=O)[O-])cc3)nn2c1=O, CC1CCN(S(=O)(=O)c2ccc(C(=O)NCc3ccco3)cc2)CC1, CCN1CCCC1CNc1ncnc2c1[nH]c1ccc(C)cc12 (stereo not given), c1ccc(CCCNc2ccnc3cc4ccccc4cc23)cc1, COCCn1c(SCC(=O)c2ccc(C)cc2C)nnc1-c1ccco1, CCN(CC)CCNc1ncnc2c1[nH]c1ccc(Br)cc12, CC(C)CNC(=O)c1cnc(NCCCN2CCCC2)nc1NCC1CCCCC1, CC[n+]1c(/C=C2\Sc3oc4ccccc4c3N2C)ccc2cc(C)ccc21, c1ccc(Nc2nc(NCC3CCCO3)c3ccccc3n2)cc1 (stereo not given), COc1ccccc1N1C(=N)SC(=Cc2ccc(OCc3ccccc3F)cc2)C1=O, CC[N+](CC)=c1scc(-c2ccc([N+](=O)[O-])cc2)s1, COc1cc(C(=O)NCCc2cc3ccccc3[nH]2)ccc1OC1CCN(CC(c2ccccc2)c2ccccc2)CC1, O=C(NCCCCCCCCCCNC(=O)Nc1ccc(C2=NCCCN2)cc1)Nc1ccc(C2=NCCCN2)cc1, COc1ccc(-c2csc3nc(COc4cccc(C)c4)nn23)c(O)c1, CCCCN(C)C(=O)CSc1nc(NCc2ccccc2)c2ccccc2n1, Cc1ccc(N=C2SC(=Cc3c(Cl)cccc3Cl)C(=O)N2c2ccc(C)c(C)c2)cc1C, CCCCCCC(=O)Oc1ccccc1-c1nc2ccccn2c1NC(C)(C)CC(C)(C)C, CN(CCCNc1ccnc2cc(Cl)ccc12)C(=O)c1ccc(Cl)c(Cl)c1, Cc1c(Cl)cccc1NC(=O)C1C(C(=O)O)C2C=CC1C21CC1 (stereo not given), CCCCCCN(C(=O)c1ccccc1)C(CC)c1nc2ccccc2c(=O)n1-c1ccccc1OC (stereo not given), CCCCCN(C(=O)c1ccc(Br)cc1)C(CC)c1nc2ccccc2c(=O)n1-c1ccccc1OC (stereo not given), O=c1c2c(nc3cc(-c4ccc(Cl)cc4)[nH]n13)CCCC2, O=c1c2c(nc3cc(-c4ccc(-c5ccccc5)cc4)[nH]n13)CCCC2, Cc1cccc(OCC(=O)Nc2cccc(NC(=O)COc3cccc(C)c3)n2)c1, CCc1ccc(C(C)=NNc2nc(-c3ccccc3)cc(=O)[nH]2)cc1, Cc1cccc(NS(=O)(=O)c2ccc3[nH]c(=O)ccc3c2)c1C, COc1cc(/C=C(\C#N)c2nc3ccccc3[nH]2)ccc1OCc1ccc(C)cc1, Clc1ccc(Nc2nc(Nc3ccc(Cl)cc3)c3ccccc3n2)cc1, CCc1ccc(-n2c(C(CC)N(CCc3ccccc3)C(=O)c3cc(OC)cc(OC)c3)nc3ccccc3c2=O)cc1 (stereo not given), CCCCCCN(C(=O)COCc1ccccc1)C(C)c1nc2ccccc2c(=O)n1-c1cccc(Cl)c1C (stereo not given), Cc1ccc2c(c1)c(-c1ccccc1)c(-c1ccccc1)n2CC(O)CN1CCN(Cc2ccccc2)CC1 (stereo not given), CC1CC(C)CN(c2ccc([N+](=O)[O-])cc2-c2nn[nH]n2)C1 (stereo not given), COc1ccc(C=NNc2nc3ccc(Cl)cc3[nH]2)cc1OC, COc1ccc(C=C2SC(=N)N(c3ccc4c(c3)OCO4)C2=O)cc1OC, COc1ccc(C(OCC(=O)N2CCN(Cc3ccccc3)CC2)c2ccccc2)cn1 (stereo not given), O=C(Nc1ccc(C2=NCCN2)c(Cl)c1)c1cccc(C(=O)Nc2ccc(C3=NCCN3)c(Cl)c2)c1, CC1CC(C)CN(S(=O)(=O)c2ccc(C(=O)Nc3ccc(-c4nc5ccccc5o4)cc3)cc2)C1 (stereo not given), Cc1ccc2cc3c(N)c4cccc(C)c4nc3nc2c1, CCOc1ccc(Nc2[nH]c(=O)sc2C2=c3cc(Br)ccc3=NC2=O)cc1, Cc1ccc(O)c(NC(=O)c2cnn3c(C(F)(F)F)cc(-c4ccc(F)cc4)nc23)c1, O=C(C=Cc1cccnc1)C12CC3CC(CC(C3)C1)C2, O=C1NN(c2ccccc2)C(=O)C1=C1C(=O)N(Cc2cccc3ccccc23)c2ccccc21, Cc1cc2ncn(N=Cc3cccnc3)c2cc1C, CCOC(=O)c1c(C)n(-c2ccccc2)c2ccc(OC(=O)c3ccccc3NC(=O)CC)cc12, CC(C)=CCCC(C)=CCCC(C)NCCN1CCNCC1 (stereo not given), C=CCNC(=O)c1ccc2c(c1)N=CN(CCOc1ccccc1)C2, Cn1c(SCC2CCCO2)nnc1C1CCN(C/C=C/c2ccccc2)CC1 (stereo not given), Cc1cc(S(=O)(=O)N2CCN(Cc3ccccc3)CC2)ccc1-n1cnnn1, COc1ccc(S(=O)(=O)ON=C2C=C(C(C)C)C(=O)C=C2C)cc1, COc1ccc(NC(=O)C2c3ccccc3C(=O)N(CC(C)C)C2c2cccs2)cc1OC (stereo not given), COc1ccc(NC(=O)/C=C/c2ccccc2Cl)cc1, O=C1CC(c2ccccc2)CC2=C1C(c1cc(F)ccc1F)Nc1ccccc1N2 (stereo not given), CCCCCCCCC(=O)N1CCN(C(CC)c2nc3ccccc3c(=O)n2C)CC1 (stereo not given), CC(c1nc2ccc(Cl)cc2c(=O)n1C)N1CCN(C(=O)C(C)(C)C)CC1 (stereo not given), CCCCC(CC)C(=O)N1CCN(C(C)c2nc3ccc(Cl)cc3c(=O)n2C)CC1 (stereo not given), CCC(NC1CCCCC1)c1nc2ccccc2c(=O)n1C (stereo not given), CCCCCCCCCC(=O)N1CCN(C(CC)c2nc3ccccc3c(=O)n2C)CC1 (stereo not given), CC(c1nc2ccccc2c(=O)n1-c1ccc(Br)cc1)N1CCN(S(=O)(=O)c2ccc3ccccc3c2)C(C)C1 (stereo not given), COc1ccc(/C=C2\N=C(c3ccc(Cl)cc3)N(c3ccccc3)C2=O)cc1OC, O=C(NCCCNC(=O)Nc1cccc(C2=NCCN2)c1)Nc1cccc(C2=NCCN2)c1, CC(C)c1ccc(NC(=O)C=Cc2ccccc2Cl)cc1, COC(=O)c1sccc1S(=O)(=O)N1CCCC(c2[nH]ncc2-c2ccccc2)C1 (stereo not given), Cc1cccc(Nc2nc3nonc3nc2NN=Cc2cccs2)c1C, O=C(NCCC(c1ccccc1)c1ccccc1)c1cccc([N+](=O)[O-])c1, COC(=O)c1ccc(C=NNc2cc(C)nc3ccc(OC)cc23)cc1, O=S(=O)(/C=C/c1ccccc1)NCCCCNc1ccnc2cc(Cl)ccc12, CCN(CC)Cc1cc(Nc2nc3ccccc3[nH]2)cc(CN(CC)CC)c1O, CC[n+]1c(C=C2Sc3ccccc3N2C)ccc2ccc(C)cc21, O=C(CNCCc1ccccc1)NC(c1ccccc1)c1ccccc1, O=C(c1c2c(nc3ccccc13)CCC2)N1CCc2ccccc21, O=C(O)c1cc([N+](=O)[O-])ccc1Oc1cncc(Cl)c1, CCCN(CCC)CC(O)COc1ccccc1C(=O)Nc1ccccc1 (stereo not given), CCn1c(SCC(=O)N(c2ccccc2)c2ccccc2)nc2sc3c(c2c1=O)CCN(C)C3, Cc1cccc(CCNc2cc(C)nc3ncnn23)c1, COc1ccccc1N1CCN(C(=O)Nc2ccc3ccccc3c2)CC1, Oc1ccc(-c2cnccn2)cc1CNC1CCN(Cc2ccccc2)CC1, CC1(C)C2CCC1(C)C(NCc1ccccc1O)C2 (stereo not given), COc1ccc(OC)c(-c2ccc(O)c(CNCc3ccccc3OC)c2)c1, COc1ccc(CNC(=O)C2CNCC2c2ccc(C(F)(F)F)cc2)cc1 (stereo not given), COc1cccc(CNC(=O)[C@@H]2CNC[C@H]2c2ccc(C(F)(F)F)cc2)c1, CCCCCN1/C(=C\C=C\c2n(CC)c3cc(Cl)c(Cl)cc3[n+]2CCCCC)N(CC)c2cc(Cl)c(Cl)cc21, COc1ccc(-c2cc(C(=O)NCc3cccnc3)no2)cc1OC
